High-throughput results as filed in PubChem.
HT1080 IDH1KD tx: qHTS for induction of synthetic lethality in tumor cells producing 2HG: qHTS for the HT-1080-IDH1KD cell line; HT-1080 IDH1 knockdown viability, ATP luminescence, 48 h; Potency, µM (doses to about 46.1 µM), inactives show at the top dose activity, negative = toxicity, actives largely listed as cytotoxic; hit rate 2% among 360,000;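 note: potency is the fitted concentration of half-maximal effect; 0% = DMSO wells and -100% = cell-free medium wells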
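IDH1KD HT-1080 cells, 750/well, RPMI + 5% FBS; compound pinned after 2 h settling; 48 h, 37 °C; CellTiter-Glo luminescence; % activity normalised to DMSO and no-cell wells; curves fitted, classed by r2 and efficacy.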
TDP1 cell CPT: qHTS for Inhibitors of human tyrosyl-DNA phosphodiesterase 1 (TDP1): qHTS in cells in presence of CPT; Potency, µM (top dose mostly 46.2 µM), for the others: top-dose activity change, negative = growth inhibition, actives largely listed as inhibitors; chicken DT40 Tdp1-/-;hTDP1 cells + 20 nM CPT, ATP luminescence, 48 h; hit rate 12% among 420,000; note: potency is the fitted concentration of half-maximal effect; nearly all actives have a fitted effect of over 55% in size
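Cell growth measured by CellTiter-Glo luminescence after a minimum 48 h, 37 C compound exposure with 20 nM CPT in Tdp1-knockout DT40 cells stably expressing hTDP1, seeded 400/well; qHTS titration format.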
TDP1 cell noCPT: qHTS for Inhibitors of human tyrosyl-DNA phosphodiesterase 1 (TDP1): qHTS in cells in absence of CPT. DT40 Tdp1-/- hTDP1 cells, no CPT, ATP luminescence, 48 h. Potency, µM (titrated, usually from 46.2 µM), for inactives: at the highest dose activity change, negative = growth inhibition, actives largely listed as inhibitors. hit rate 15% among 420,000; note: potency is the fitted concentration of half-maximal effect; nearly all actives have a fitted effect of over 55% in size
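Seeded 400 DT40-hTDP1 cells/well (vehicle DMSO, no 20 nM CPT); pinned compounds; ≥48 hr at 37 °C; CellTiter-Glo luminescence as viability measure.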
IL1B secr inh: qHTS for Inhibitors of Inflammasome Signaling: IL-1-beta AlphaLISA Primary Screen. hit rate 4.7% among 360,000. activity change, % at 57.5 µM. AID 743279, 2014. THP-1 LPS/ATP IL-1B secretion, AlphaLISA, 16 h; stronger effect = lower value; in the data active = activity change below about -50%; inconclusive = mostly about -30% to -49%
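Secreted IL-1B measured by AlphaLISA bead assay after 16 h compound exposure of THP-1 cells; compounds (final up to 57.5 uM) added 1 h before LPS (250 ng/mL) and ATP (1.25 mM) stimulation; lower signal means less secretion.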
HT1080NT lethal: qHTS for induction of synthetic lethality in tumor cells producing 2HG: qHTS for the HT-1080-NT fibrosarcoma cell line; HT-1080-NT fibrosarcoma viability, CellTiter-Glo ATP luminescence, 48 h; Potency, µM (titrated, usually from 46.1 µM), without a hit: top-dose activity, negative = less viability, most hits filed as cytotoxic; hit rate 1.6% among 360,000; AID 686970, 2013;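 note: NT is the 2HG producing partner of a matched IDH1 knockdown line; potency is the fitted concentration of half-maximal effect; 0% = DMSO-treated cells and -100% = media-only wells without cells; nearly all actives have a fitted effect of over 55% in size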
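HT-1080-NT fibrosarcoma cells (2HG-overproducing), 750 cells/well in RPMI with 5% FBS, dosed after 2 h and incubated 48 h at 37C. CellTiter-Glo luminescence normalized to DMSO and no-cell wells; concentration-response curves fitted and classed.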
* marks the source's active call; other numbers are inactive results; ? = inconclusive; / = not tested or not shown; [ ] = dose if it differs, or a comment. Only some compounds are listed: those with a hit (about 19% of all), similar ones and a draw of the others. Unless noted, calls come from the whole dose curve; as a rule, active = well fitted curve in the direction sought with a large enough effect; inconclusive = small, poorly fitted or top-dose-only effect, or another doubt; inactive = no such curve, though single readings can be large; an effect the other way counts as inactive or inconclusive. Unless noted, % is set by controls: 0 for no effect and ±100 for the full control effect.

SMILES | HT1080 IDH1KD tx | TDP1 cell CPT | TDP1 cell noCPT | IL1B secr inh | HT1080NT lethal
COc1ccccc1C(CC(=O)Nc1ccc(Cl)cc1)c1ccc(OC(C)C)cc1 (stereo not given) | -17.2% | 16.4µM* | ? | -5.6 | -14.1%
O=c1c2cc(NC(=S)NC3CC3)ccc2nc2n1CCCCC2 | -2.8% | 21.5% | -2.8% | -0.3 | 1.9%
CCC(C)N(C(=O)COC(=O)c1ccc(N)c([N+](=O)[O-])c1)C1CCS(=O)(=O)C1 (stereo not given) | 6.6% | -23.8% | -14.6% | 9.3 | 10.5%
CN(C)S(=O)(=O)c1cccc(NC(=O)c2ccc(Sc3nncn3C)c([N+](=O)[O-])c2)c1 | 8.3% | ? | -18.8% | -16.8 | 0.0%
COc1ccc(NC(=O)c2ccco2)cc1NC(=O)C(C)Oc1ccc(Cl)cc1Cl (stereo not given) | / | 9.2µM* | 6.51µM* | / | /
Cc1ccccc1C(=O)Nc1ccc2c(C#N)c3nc4ccccc4nc3n2c1 | 4.2% | 20.6µM* | 20.6µM* | -0.8 | 2.0%
CCc1noc(C)c1C(=O)NCCN1C(=O)S/C(=C\c2ccccc2F)C1=O | 2.0% | 18.4µM* | 18.4µM* | 5.8 | -0.2%
C[N+]1(CC(=O)OC2CCCCCCCCCCC2)CCCC1 | ? | 4.11µM* | 2.59µM* | -6.5 | ?
CC(C)(C)c1cc2nc(NCc3cccc(Cl)c3)ccn2n1 | -24.1% | 18.4µM* | 16.4µM* | -18.8 | ?
CCOc1ccc(/C=N/NC(=O)c2ccncc2)cc1OC | -3.9% | 1.0% | -8.2% | 11.1 | 2.5%
C/C(Cl)=C/Cn1c(NCCN(C)C)nc2c1c(=O)n(C)c(=O)n2C | -0.6% | -1.1% | -3.9% | -28.3 | 0.2%
COC(=O)c1cc(=O)n(Cc2ccc3c(c2)OCO3)c(=Nc2ccc(F)c(Cl)c2)s1 | -1.2% | 8.2µM* | 6.51µM* | -6.4 | 14.1%
CC(=O)c1cccc(NC(=O)Cn2cc(C(=O)c3cccc(Cl)c3)c(=O)c3ccc(C)nc32)c1 | / | -1.8% | -1.0% | / | /
Cc1c(C(=O)NC2CCCC2)sc2ncnc(NCCN(C)C)c12 | / | -5.3%[9.04 µM] | 6.5% | / | /
CC(C)Cn1c(N2CCN(CC(=O)Nc3ccc(Cl)cc3)CC2)nc2ccccc21 | -23.0% | ? | 20.6µM* | -85.1* | -7.1%
CCN(CC)C(=O)c1[nH]cnc1C(=O)Nc1ccc(Cl)cc1 | 6.2% | -1.9% | -0.6% | -9.1 | 6.8%
CC1=NN(C(=O)c2ccccc2)C(O)(c2ccc(Br)cc2)C1 (stereo not given) | ? | 5.8µM* | ? | 45.1 | -22.5%
CN1C(C)(C)CC(O)(C(=O)O)CC1(C)C | 11.6% | -11.1% | -0.9% | 18.5 | 25.4%
CCc1ccc(-c2cc(C(=O)N/N=C/c3c[nH]c4ccccc34)[nH]n2)cc1 | 3.66µM* | 16.4µM* | 6.51µM* | -53.4* | 5.17µM*
CC(C)CNc1ncnc2c1ncn2[C@H]1CN(Cc2ccc(-c3ccccc3)cc2)C[C@@H](CO)O1 | ? | 5.17µM* | 4.11µM* | -26.8 | 18.4µM*
O=C(NCCCO)C(=O)Nc1ccc2c(c1)N(S(=O)(=O)c1cccs1)CCC2 | 4.5% | ? | ? | 21.5 | 0.9%
O=C(NCC(=O)N1CCCC1)NN=Cc1ccccc1O | -8.5% | ? | ? | 52.2 | -8.9%
O=C(CNC(=O)c1sc2ccccc2c1Cl)NC1CC1 | 12.0% | 1.6% | 15.3% | ? | 12.9%
O=c1c(/C=N/N2CCOCC2)c(C(F)(F)F)[nH]n1-c1ccccc1 | -1.9% | -5.7% | -1.8% | -2.2 | 0.7%
CC(CC(=O)Nc1ccc2c(c1)OCCO2)c1ccccc1 (stereo not given) | -2.2% | ? | -25.7% | 6.8 | 1.9%
